Measured values from the supplement of paper PMC6555819.

What was measured:
Experiment in all cases: PBM binding z-score (relative to random genomic background probes); higher = stronger binding; sequences stand for … in GC…GCGATTGACAGCGTAGAATGAAGG
[1] = system: FXR:RXRa (NR concentration 270 nM, RXRa partner concentration 90 nM)
Summary of the method: (§1)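 Each nuclear receptor dimer, without ligand, was incubated for 1 h on custom Agilent 4×180K protein-binding microarrays. Binding was detected with antibodies against each partner (one per run), and scanned fluorescence was regression-normalized. The binding z-scores are referenced to random human genomic background probes.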

[2] = system: LXRa:RXRa (NR concentration 270 nM, RXRa partner concentration 90 nM)
Summary of the method: as §1

[3] = system: LXRa homodimer (NR concentration 270 nM)
Summary of the method: as §1

[4] = system: LXRb:RXRa (NR concentration 270 nM, RXRa partner concentration 90 nM)
Summary of the method: as §1

[5] = system: LXRb homodimer (NR concentration 270 nM)
Summary of the method: as §1

[6] = system: PPARa:RXRa (NR concentration 270 nM, RXRa partner concentration 90 nM)
Summary of the method: as §1

[7] = system: PPARg:RXRa (NR concentration 180 nM, RXRa partner concentration 90 nM)
Summary of the method: as §1

[8] = system: PPARg:RXRa 270nM:90nM, anti-RXR (NR concentration 270 nM, RXRa partner concentration 90 nM)
Summary of the method: as §1

[9] = system: PPARg:RXRa 30nM:10nM, anti-RXR (NR concentration 30 nM, RXRa partner concentration 10 nM)
Summary of the method: as §1

[10] = system: PPARg:RXRa 90nM:30nM, anti-RXR (NR concentration 90 nM, RXRa partner concentration 30 nM)
Summary of the method: as §1

Sequence	PBM binding z-score [1]	PBM binding z-score [2]	PBM binding z-score [3]	PBM binding z-score [4]	PBM binding z-score [5]	PBM binding z-score [6]	PBM binding z-score [7]	PBM binding z-score [8]	PBM binding z-score [9]	PBM binding z-score [10]
TCTTGTAGATCAGCAGGTTTAGAAAGCTGGCCAA	-0.241	-0.13	-0.52	0.0239	-0.59	0.117	-0.901	0.915	2.13	1.23
AGAATGAGGTTATTAAGAGCAGGGAATTGCGGTC	1.73	1.76	0.247	1.32	0.0744	2.77	1.58	1.87	0.503	1.45
CCTGCTATGTCATGGTCAGCTAATCTACAGTATG	0.128	-0.0634	-0.269	-0.0445	-0.226	-0.318	0.0811	-0.104	0.0801	0.346
ATCTCTAGGTACCCAAGTTCAGTGAATGCCGAAC	0.332	1.7	3	0.887	1.08	0.625	0.408	0.456	0.321	0.493
CCGACTGGGGCAGAAAGGTTACGATACCATCCGG	0.702	0.832	-0.247	1.01	-0.887	2.34	2.25	3.05	0.964	2.25
CGTCCAAGTTCAAGGTAACGTAACAGAAAGCAGC	2.88	2.37	0.562	1.53	0.319	2.68	1.17	1.4	0.382	1.04
TGCATGAGGTTATAAGATCAGGGAACGTTGCAAA	1.67	1.59	-0.113	0.956	0.14	2.37	0.778	1.2	0.448	0.789
AGAACGAGGGCACGCTGAGTTGATAGCTGAGTAG	0.863	0.607	-0.912	0.017	-0.95	2.18	2.08	1.87	0.18	1.06
ATATCTAGGTTAGCTGGGGTCATTCAGACTAGGC	4.62	5.44	3.33	4.64	2.06	5.23	5.59	5.22	2.61	4.47
ACAGACAGGTCATGAAGGTAACTCAGGCTATCAT	5.65	4.39	0.927	3.31	0.862	4.77	3.76	3.6	1.23	2.19
TCTTGTACATCAAGCAGGTTAAGAAAGCCTGAGT	0.785	0.852	-0.0231	0.861	0.106	1.05	-0.153	1.37	3.03	2.18
ATCTCTCGGTAACAAGTTCAGTGAAAGAGAGGAC	0.379	0.429	0.428	0.549	0.942	0.533	0.157	0.369	0.251	0.484
